This passage reports growth inhibition results from PubChem BioAssay (NCI).

The nature of assay [1]: NCI Yeast Anticancer Drug Screen. Data for the rad50 strain (AID 155).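 Further: 0% = growth of vehicle-only cultures of the same strain.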 As to conditions: S. cerevisiae rad50 strain growth inhibition; at 50.0 µM; active compounds read high. The procedure, abridged:
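Yeast carrying a defined DNA repair defect were exposed to test compounds, and growth was compared with vehicle-treated controls to give percent inhibition.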

A short description of assay [2]: NCI Yeast Anticancer Drug Screen. Data for the mec2-1 strain (AID 157). As to conditions: S. cerevisiae mec2-1 strain, at 50.0 µM, active compounds read high. The procedure, abridged:
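mec2-1 yeast strain, carrying an alteration in DNA damage repair or cell cycle control, was exposed to compounds; growth inhibition was measured relative to vehicle-treated controls.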

A short description of assay [3]: NCI Yeast Anticancer Drug Screen. Data for the sgs1 mgt1 strain (AID 161).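 Further: 0% = growth of cultures given vehicle only.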 As to conditions: S. cerevisiae sgs1 mgt1 strain, at 50.0 µM, active compounds read high. A digest of the protocol: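 Percent growth inhibition was derived by comparing compound-exposed mutant yeast with vehicle-exposed cultures. The strain carries alterations in DNA damage repair.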
Assay [4] is described as follows: NCI Yeast Anticancer Drug Screen. Data for the cln2 rad14 strain (AID 165).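 Further: 0% = growth equal to vehicle treated cultures.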 Particulars: S. cerevisiae cln2 rad14 strain, at 50.0 µM, active compounds read high. A digest of the protocol: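 Yeast carrying cln2 and rad14 alterations (cell cycle control and DNA damage repair) were exposed to compounds. Growth inhibition was measured against vehicle-treated controls.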
The nature of assay [5]: NCI Yeast Anticancer Drug Screen. Data for the bub3 strain (AID 167). Particulars: S. cerevisiae bub3 mutant strain, at 50.0 µM, active compounds read high. The procedure, abridged: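 Compounds were applied to a genetically altered yeast strain carrying a cell-cycle control defect. Growth inhibition was scored against vehicle-treated controls.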
The nature of assay [6]: NCI Yeast Anticancer Drug Screen. Data for the mlh1 rad18 strain (AID 175). As to conditions: S. cerevisiae mlh1 rad18 strain growth inhibition; at 50.0 µM; active compounds read high. A digest of the protocol:
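Growth inhibition of the yeast strain was measured after compound exposure and expressed relative to vehicle-treated controls. The strain carries defined defects in DNA damage repair.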

SMILES strings stand for the structures. The panel holds about 79,000 compounds, 15% with a hit somewhere; the sample as a whole holds those more often. Unmarked numbers belong to inactive results. Activity calls are given as the source filed them. No stated cut-off is given here; in the data, active means growth inhibition above about 70%; inactive means the rest. Where a SMILES comes first, the peptide text is derived from it. [ ]: non-standard residue; d: D form. The star is where a group is joined. ξ: configuration not given here. Cbz = O=C(OCc1ccccc1)*; Boc = CC(C)(C)OC(=O)*; ξT = CC(O)C(N)C(=O)O

In the case of `CC(C)(C)OC(=O)NC(Cc1ccc(O)cc1)C(=O)N1CCCC1C(=O)O` (stereo not drawn) (Boc-Tyr-Pro-OH; configuration not given here), the growth inhibition in assay [1] was -13%; in assay [2], -11.3%; in assay [3], -20.9%; in assay [4], -10.2%; in assay [5] it was -22.9%; in assay [6], -23.1%.
For `N#Cc1ccc(/C=N\NC(=O)CCSCCC(=O)N/N=C/c2ccc(C#N)cc2)cc1`, the growth inhibition in assay [1] is 13.2%; in assay [2] it was 24.9%; in assay [3], 7.65%; in assay [4] it was 18.4%; in assay [5], 13.1%; in assay [6] it was 7.45%.
For `CO/C(=N\N=C\c1ccc(OC)c(OC)c1)c1ccncc1`, the growth inhibition in assay [1] was -21.6%; in assay [2], -37.9%; in assay [3], -12.9%; in assay [4], -7.75%; in assay [5] it was -28.6%; in assay [6], -40%.
In the case of `O=C1C2C3CCC(O3)C2C(=O)N1c1ccccn1` (stereo unspecified), the growth inhibition was -26.3% in assay [1]; -11.6% in assay [2]; -4.85% in assay [3]; -25.1% in assay [4]; 2.25% in assay [5]; 0.2% in assay [6].
Take `NNC(=O)c1ccc(Cl)cc1Nc1ccccc1`: the growth inhibition in assay [1] was 24.9%; in assay [2], 47%; in assay [3] it was 59%; in assay [4] it was 16.7%; in assay [5] it was -17.2%; in assay [6] it was 89% (active).
On to `C=Cc1ccc(C)[n+](C[Si](C)(C)O[Si](C)(C)C)c1`, for which the growth inhibition was -7.75% in assay [1]; -39% in assay [2]; -8.95% in assay [3]; 19.4% in assay [4]; -22.9% in assay [5]; -20.7% in assay [6].
As to `COC12OCCN(C)C1=CC(=O)C1N=NCC12` (stereo unspecified), the growth inhibition in assay [1] was 5.75%; in assay [2], 1.35%; in assay [3], 11.2%; in assay [4], 8.3%; in assay [5], -0.3%; in assay [6] it was 7.55%.
As to `CCCCN(C(=O)N(CC)CC)[Si](C)(C)C`, the growth inhibition was -17.6% in assay [1]; -41.7% in assay [2]; -12.4% in assay [3]; 14% in assay [4]; -14.7% in assay [5]; -25.3% in assay [6].
`CS(=O)CC1OC2OC3C(CO)OC(OC4C(CO)OC(OC5C(CO)OC(OC6C(CO)OC(OC7C(CO)OC(OC8C(CO)OC(OC1C(O)C2O)C(O)C8O)C(O)C7O)C(O)C6O)C(O)C5O)C(O)C4O)C(O)C3O` (stereo unspecified): the growth inhibition is -1.9% in assay [1]; -17.4% in assay [2]; -8.55% in assay [3]; -21.4% in assay [4]; -8% in assay [5]; 10.2% in assay [6].
Turning to `CCCCCSCCC(=O)O`, the growth inhibition in assay [1] was 12.4%; in assay [2], 11.7%; in assay [3] it was 11.2%; in assay [4], 4.25%; in assay [5], -1.2%; in assay [6] it was -6.35%.
`O=C(CC(=O)c1ccc(Cl)cc1)c1ccc(Cl)cc1`: the growth inhibition is 12.9% in assay [1]; 14.5% in assay [2]; -3.95% in assay [3]; 0.35% in assay [4]; 8.9% in assay [5]; 4.45% in assay [6].
Consider `CCCCN(CCCC)CCCNC(=O)OCC`, for which the growth inhibition in assay [1] is -4.2%; in assay [2], -22.9%; in assay [3], -7%; in assay [4], 14.6%; in assay [5], -26.8%; in assay [6], -6.2%.
`Clc1ccc(C=Nc2ccc3c(c2)Cc2ccccc2-3)c(Cl)c1`: the growth inhibition in assay [1] was -5.15%; in assay [2], -33.6%; in assay [3], -21.6%; in assay [4] it was -3.85%; in assay [5], -35.2%; in assay [6], -2.4%.
In the case of `O=C1CCCc2ccc([N+](=O)[O-])cc21`, the growth inhibition in assay [1] was -3.35%; in assay [2], -54.7%; in assay [3], -17.2%; in assay [4], 18.6%; in assay [5], -11.8%; in assay [6] it was 23.1%.
Turning to `CC(O)C(NC(=O)CNC(=O)CNC(=O)OCc1ccccc1)C(=O)O` (stereo not drawn) (Cbz-Gly-Gly-[ξT]-OH), the growth inhibition in assay [1] is 7.2%; in assay [2], -3.25%; in assay [3], -2.45%; in assay [4], 16.4%; in assay [5], 6.65%; in assay [6] it was 3.05%.
For the molecule `O=C(/C(=C/c1ccc(Cl)cc1)c1ccccc1)c1ccccc1`, the growth inhibition was 9.2% in assay [1]; -28.4% in assay [2]; 6.45% in assay [3]; 13.9% in assay [4]; -21.1% in assay [5]; -2.75% in assay [6].
As to `c1csc(NC(Nc2nccs2)C23CC4CC(CC(C4)C2)C3)n1`, the growth inhibition was 28.1% in assay [1]; 12.7% in assay [2]; -1.4% in assay [3]; 20.6% in assay [4]; 1.1% in assay [5]; 7.45% in assay [6].
Take `CCCCc1c2c(nc3c1CCc1cc4cc5c(nc4nc1-3)-c1nc3c(c(CCCC)c1CC5)CCCC3)CCCC2`: the growth inhibition in assay [1] was 7.5%; in assay [2], 24.9%; in assay [3], 16.1%; in assay [4] it was -45.7%; in assay [5] it was 9.95%; in assay [6], 29.4%.
Consider `O=C(NC(O)C(=O)O)c1ccc(Cl)cc1` (stereo unspecified), for which the growth inhibition in assay [1] was -10.9%; in assay [2], -10.9%; in assay [3], -6.2%; in assay [4], 17.3%; in assay [5], -6.4%; in assay [6], -27.9%.
Consider `Cn1cnc2cc3c(cc2c1=O)nc1n3CCCC1`, for which the growth inhibition is -1.7% in assay [1]; -2.5% in assay [2]; -12.6% in assay [3]; -12.4% in assay [4]; -6.75% in assay [5]; -6.8% in assay [6].
As to `CC(CCl)NC(=O)Nc1cccc2c1CCCC2` (stereo unspecified), the growth inhibition in assay [1] was -12.5%; in assay [2], 0.3%; in assay [3], -3.9%; in assay [4], -36%; in assay [5], -2.6%; in assay [6], 18.8%.
